Only some compounds are listed: those with a hit (about 3.5% of all), similar ones and a draw of the others.
UHRF1 MBD2 ctr: UHRF1 methyl-DNA binding inhibition | Q96T88 | UHRF1 binding to methylated oligo, TR-FRET | inhibition, % at 4.4 µM | hit rate 0.75% among 370,000; in the data active = inhibition above about 21%;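 note: UHRF1 SRA domain binding a hemimethylated CpG hairpin DNA probe; 0% = median of test compound wells and 100% = reference inhibitor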
rCAG binder: molecules binding r(CAG) RNA repeats | r(CAG) RNA repeat, TO-PRO-1 dye displacement fluorescence | inhibition, % at 3 µM | hit rate 1.3% among 370,000 | AID 651821;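 active = inhibition above the plate cutoff, the mean of all test compounds on that plate plus 3 SD, cut at about 35% in these data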;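 note: 0% = DMSO alone and 100% = 100 µM mitoxantrone as full dye displacement; higher means more dye released from RNA so lower well fluorescence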
DNMT1 inh: DNMT1 (human) enzyme inhibition | hit rate 0.83% among 360,000 | inhibition (reported as % activation of signal), % at 10 µM | DNMT1 molecular beacon, Hinp1I cleavage, fluorescence | AID 588458; in the data active = inhibition above about 50%
LEDGF integ inh: blocks HIV-1 LEDGF/p75-dependent DNA integration; TR-FRET IN-LEDGF/p75 DNA integration, Eu/Cy5; inhibition, % at 3.7 µM; hit rate 0.64% among 370,000;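 active = inhibition above the screen-wide mean plus 3 SD, cut at about 13% in these data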;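 note: signal is the Cy5 over europium emission ratio at 671 and 618 nm; 0% = plate median of compound wells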
PG9 Ab binder: PG9 antibody binding by small molecule. inhibition, % at 6.7 µM. AID 624416. hit rate 0.43% among 360,000. TR-FRET gp120-PG9 antibody binding; in the data active = inhibition above about 8.5%
MBD2 DNA inh: blocks human MBD2 binding to methylated DNA; Q9UBB5; TR-FRET, MBD2 binding to methylated oligonucleotide; inhibition, % at 4.4 µM; hit rate 0.31% among 370,000; in the data active = inhibition above about 13%
Target sequence (Q9UBB5 whole entry, looked up): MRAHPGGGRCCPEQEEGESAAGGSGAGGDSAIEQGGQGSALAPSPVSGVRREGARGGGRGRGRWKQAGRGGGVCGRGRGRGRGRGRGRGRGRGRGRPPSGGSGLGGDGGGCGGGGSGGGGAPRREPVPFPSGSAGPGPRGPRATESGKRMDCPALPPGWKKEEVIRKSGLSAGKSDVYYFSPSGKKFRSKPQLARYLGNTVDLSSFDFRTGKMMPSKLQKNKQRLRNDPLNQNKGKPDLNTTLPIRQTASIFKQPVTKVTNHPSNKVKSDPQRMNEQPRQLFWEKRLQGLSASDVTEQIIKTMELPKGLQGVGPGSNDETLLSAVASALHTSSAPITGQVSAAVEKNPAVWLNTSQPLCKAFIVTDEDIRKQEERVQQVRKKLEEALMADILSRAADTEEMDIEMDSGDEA
PG9 bind confirm: confirmation of small molecules binding HIV-1 gp120 antibody PG9; shares compounds with PG9 Ab binder; TR-FRET PG9 antibody binding, biochemical; inhibition, % at 6.7 µM; hit rate 90% among 1,500; in the data active = inhibition above about 9%
PGV04 Ab binding: counter-screen for PG9 binders: binding control antibody PGV04; shares compounds with PG9 Ab binder; TR-FRET PGV04 antibody-gp120 binding, biochemical; inhibition, % at 6.7 µM; hit rate 95% among 1,500; in the data active = inhibition above about 9.5%
PG9 binder DR: small molecules binding HIV-1 gp120 antibody PG9; shares compounds with PG9 Ab binder; TR-FRET PG9 antibody-gp120 binding inhibition; IC50, µM; 95 tested, under 10 active; AID 651848; in the data active = IC50 below about 10 µM
PGV04 DR counter: binds control antibody PGV04 in PG9 counter-screen; IC50, µM; hit rate 20% among 95; TR-FRET binding to control antibody PGV04; shares compounds with PG9 Ab binder
PG126 binding DR: PG126 binding, dose response counter-screen | shares compounds with PG9 Ab binder | IC50, µM | hit rate 20% among 95 | TR-FRET binding to antibody PG126, counterscreen
* hit, by the source's call; i = inactive; / = not tested or not shown. Cut-off read from the data, not from the text of the source, unless noted: active = IC50 below about 9 µM; inactive = the rest.

SMILES | UHRF1 MBD2 ctr | rCAG binder | DNMT1 inh | LEDGF integ inh | PG9 Ab binder | MBD2 DNA inh | PG9 bind confirm | PGV04 Ab binding | others
Cc1nc2ccc3nc(NC(=O)c4ccc5c(c4)OCCO5)sc3c2s1 | 1 | 4 | 20 | 5 | 35* | 0 | 27* | 56*
COc1ccc(OCC(=O)Nc2cc(S(=O)(=O)N3CCCCC3)ccc2OC)cc1 | 2 | -2 | -1 | 0 | 2 | -5 | / | /
COC(=O)c1cc(Br)c(=O)n(-c2ccc(OC)cc2)c1 | -2 | 1 | 4 | -2 | 9.9* | -1 | 17* | 22*
CN(C)CCCN1C(=O)C(O)=C(C(=O)c2cc3ccccc3o2)C1c1ccccc1 (stereo unspecified) | 0 | -2 | -3 | 1 | 36* | 1 | 37* | 55*
Cc1ccc(-c2nc3cccnc3s2)cc1NC(=O)C1c2ccccc2Oc2ccccc21 | 0 | 3 | 46 | -4 | 19* | -2 | 30* | 63*
CCN(CC)CCN1C(=O)C(O)=C(C(=O)c2cc3cccc(OC)c3o2)C1c1ccc(F)cc1 (stereo unspecified) | -3 | 1 | 0 | -2 | 14* | 0 | 30* | 37*
COc1cc(/C=C2\SC(=S)N(NS(=O)(=O)c3ccc(C)cc3)C2=O)cc(OC)c1OC | -1 | 6 | 3 | 3 | -1 | -5 | / | /
O=C(CNC(=O)c1sc2ccccc2c1Cl)NCc1ccc(F)cc1 | 0 | 3 | 0 | -2 | 12* | 1 | 8 | 21*
CCCCN1CN2Cc3cc(OC)ccc3C2CS1(=O)=O (stereo unspecified) | -4 | 2 | / | 0 | / | -5 | / | /
CC(=O)c1cccc(Nc2ccc(C#N)cc2)c1 | 0 | 3 | 9 | 1 | 1 | -3 | / | /
COc1ccc(C(=O)c2ccc(OC)c(Br)c2)cc1Br | -2 | 3 | -8 | -2 | 19* | -2 | 12* | 14*
COc1ccc(-c2nsc(SCC(=O)Nc3cc(C)on3)n2)cc1 | -2 | 1 | -3 | 2 | 42* | -1 | 41* | 55*
O=C(CCc1ccccc1)N[C@H]1[C@@H](OC(=O)c2cnccn2)CCC[C@]12C(=O)N(Cc1ccccc1)c1ccccc12 | 0 | 5 | / | -1 | / | 3 | / | /
Cc1ccc(NC(=O)c2nc[nH]c2C(=O)NCCCCCCNC(=O)c2[nH]cnc2C(=O)Nc2ccc(C)cc2)cc1 | 0 | 3 | 28 | 3 | 3 | 2 | / | /
COc1ccc(CN2C(=O)C(CC(=O)NC3CCCC3)CC(C(=O)N(C)C)=C2C)cc1 (stereo unspecified) | -1 | -1 | 3 | -2 | 0 | -2 | / | /
Cc1ccc(C(=O)Nc2nc(=O)n(C(=O)CC(C)C)s2)cc1 | 1 | 20 | -2 | 3 | -2 | -6 | / | /
COc1cccc(C2C(C(=O)c3ccc(C)o3)=C(O)C(=O)N2CCN2CCOCC2)c1 (stereo unspecified) | -1 | 4 | -1 | 2 | 9.0* | 5 | 21* | 25*
CC(C)c1ccc(-c2c(C#N)c(N)nc(SCC(=O)N3CCCCC3)c2C#N)cc1 | 3 | 2 | 2 | 1 | 42* | 3 | 69* | 66* | PG9 binder DR=6*;PGV04 DR counter=3.4*;PG126 binding DR=4*
O=C(CSC1=NS(=O)(=O)c2cc(F)ccc2N1)Nc1ccc(F)cc1 | -2 | 24 | -2 | -3 | -1 | -2 | / | /
CN[C@H]1C[C@H]2c3[nH]c4c(-c5ccc6c(c5)OCO6)cccc4c3CCN2C[C@H]1[C@H](C)O | 0 | 13 | / | 0 | / | 3 | / | /
O=C(Nc1ccc2ccccc2c1)c1ccc(Cl)cc1 | 16 | 2 | 2 | -1 | 10* | -2 | 13* | 18*
O=C(OCCCc1cc2ccccc2c(=O)o1)c1ccc2c(c1)OCO2 | 1 | -8 | 3 | -1 | 0 | 5 | / | /
Cc1nc(N2CCC(C)CC2)c2c(C)c(C(=O)Nc3ccc(C(F)(F)F)cc3)sc2n1 | 1 | 0 | -3 | -2 | 42* | 5 | 8 | 11*
COc1ccc(S(=O)(=O)N2CCOCC2)cc1NC(=O)c1cc2ccccc2o1 | 0 | 12 | -8 | 1 | 0 | -8 | / | /
O=C(Nc1ccc2c(c1)C(=O)NC2=O)c1cc(Cl)ccc1Cl | 1 | 5 | -1 | -2 | 9.5* | -1 | 10* | 15*
SMILES | UHRF1 MBD2 ctr | rCAG binder | DNMT1 inh | LEDGF integ inh | PG9 Ab binder | MBD2 DNA inh | PG9 bind confirm | PGV04 Ab binding | others
C[C@H]1[C@@H](OC(=O)NCCc2c[nH]c3ccccc23)CC[C@@]23CCCN2C(=O)CCC[C@@H]13 | -1 | / | / | -6 | / | -1 | / | /
Cc1cc(NS(=O)(=O)c2ccc(NC(=O)CSc3nc4ncc(Cl)cc4[nH]3)cc2)nc(C)n1 | 1 | 7 | 1 | -5 | 1 | 3 | / | /
Cc1ccc(NC(=O)C2CCCN(S(=O)(=O)c3ccc4[nH]c(=O)ccc4c3)C2)nc1 (stereo unspecified) | 8 | 1 | 2 | 0 | -1 | 1 | / | /
N#Cc1c(-c2ccccc2)nc(SCC(=O)Nc2ccccc2)[nH]c1=O | -3 | 29 | -2 | 5 | 4 | 3 | / | /
O=C(C1=C(O)C(=O)N(CCN2CCOCC2)C1c1cccc(F)c1)c1cc2ccccc2o1 (stereo unspecified) | -6 | 14 | -4 | 3 | 24* | 0 | 34* | 45*
Cc1cccc(NC(=O)[C@H]2CC(=O)O[C@@H]2c2ccccc2)c1C | 3 | 0 | / | -4 | / | 1 | / | /
Nc1nc2ccc(NC(=O)c3ccco3)cc2s1 | 0 | 5 | -4 | -2 | 0 | -7 | / | /
COc1ccc(NC(=O)C2CCCN(S(=O)(=O)c3ccc4[nH]c(=O)ccc4c3)C2)cc1 (stereo unspecified) | 7 | 3 | -1 | 0 | 9.6* | 3 | 18* | 26*
O=C(/C=C/c1ccco1)Nc1nc(-c2ccccc2)cs1 | 1 | 4 | -4 | -1 | 0 | 3 | / | /
CN1C(=O)N(CC(=O)Nc2ccc3c(c2)OCO3)C(=O)C12CCCCC2 | -1 | 6 | -12 | 0 | -2 | -3 | / | /
CC(=O)c1sc(Nc2ccccn2)nc1C | -2 | 1 | 3 | -2 | 30* | -6 | 38* | 51*
Cc1cc(C)c2nc(-c3ccccn3)cc(C(=O)Nc3cc(C)on3)c2c1 | 3 | 11 | 34 | 1 | 17* | -2 | 19* | 27*
CCOC(=O)c1c(C)[nH]c(N=Nc2ccc(C)cc2C)c1C | 1 | 7 | -3 | 7 | 1 | 3 | / | /

Screens deposited in PubChem by several laboratories.
